The results in this text go back to PubChem BioAssay AID1851 (National Center for Advancing Translational Sciences (NCATS), 2009).

“And” between values parts separate entries of the source, which are not always exact repeats. Equal entries are not always repeated. The campaign covered roughly 16,000 compounds. About 5,100 (32%) were called active. Roughly 25% stayed inconclusive and do not appear here. The call rests on the fitted dose curve; in most records, active means well fitted curve in the direction sought with a large enough effect; inconclusive means small, poorly fitted or top-dose-only effect, or effect the other way; inactive means no such curve, though single readings can be large or run the other way. The list shows a part of the results.
On the % scale 0 is the no-effect control and ±100 the full control effect.

Sequence of Cytochrome P450 3A4 (Homo sapiens) (P08684 whole entry, looked up): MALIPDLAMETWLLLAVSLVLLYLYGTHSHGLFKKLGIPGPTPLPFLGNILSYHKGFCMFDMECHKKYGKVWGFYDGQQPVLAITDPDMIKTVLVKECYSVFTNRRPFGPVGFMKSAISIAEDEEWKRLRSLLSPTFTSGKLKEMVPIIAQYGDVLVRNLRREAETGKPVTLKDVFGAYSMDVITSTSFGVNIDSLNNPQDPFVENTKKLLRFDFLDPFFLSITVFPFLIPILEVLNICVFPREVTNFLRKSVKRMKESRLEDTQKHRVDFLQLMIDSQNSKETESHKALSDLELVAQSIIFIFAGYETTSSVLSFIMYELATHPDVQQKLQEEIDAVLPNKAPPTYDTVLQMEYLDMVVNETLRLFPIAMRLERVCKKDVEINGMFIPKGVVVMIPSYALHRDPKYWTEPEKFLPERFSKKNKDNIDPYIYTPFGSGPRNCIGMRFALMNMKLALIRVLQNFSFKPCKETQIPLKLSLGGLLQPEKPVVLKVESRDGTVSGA

The experiment addresses Cytochrome P450 3A4 (Homo sapiens) (UniProt P08684). Briefly: Cytochrome panel assay with activity outcomes. To be noted: recombinant CYP, pro-luciferin dealkylation, luminescence, p450-cyp3a4; series mostly up to 57.1 µM.
Consider `CN(C)Cc1ccccc1-c1ccc2ncnc(NCc3ccccc3)c2c1`, for which the AC50 was 15.8 µM (active).

Regarding `O=C(C1CCN(S(=O)(=O)N2CCOCC2)CC1)N1CCN(c2ccccc2)CC1`, the AC50 result is “inactive”.

As for `O=C(O)[C@@H]1CCCN1Cc1cc2ccccc2c2ccccc12`, the activity, negative = inhibition is -12.1% [at 11.4 µM] (inactive).

`CCCOc1ccc(C(=O)NNC(=S)NC(=O)c2cc(-c3ccccc3)nc3ccccc23)cc1`: the AC50 is 8.91 µM (active).

Consider `CCN(CC)CCOC(=O)c1ccc(N)cc1`, for which the AC50 entry was “inactive”.

For `Cc1ccccc1-c1cc(NCc2cccnc2)ncn1`, the AC50 is 10 µM (active).

As for `O=C(Nc1cccc2nsnc12)c1ccc(-c2cccc(Cl)c2)o1`, the activity, negative = inhibition was 1.55% [at 2.29 µM] (inactive).

`c1ccc(-c2ccc(C3=Nn4c(Cn5nnc6ccccc65)nnc4SC3)cc2)cc1`: the activity, negative = inhibition is -11.6% [at 2.29 µM] (inactive).

`CCCCOC(=O)c1cc2c(cn1)[nH]c1ccccc12`: the AC50 is 25.1 µM (active).

On to `COc1cccc(Cn2c(=O)c(-c3cccs3)nc3cncnc32)c1`, for which the AC50 was 5.01 µM (active).

`Cc1ccc(C(=O)NC(=S)Nc2ccc3c(c2)OCCO3)c(C)c1`: the AC50 is 28.2 µM (active).

For the compound `C[C@@H](NCc1cc(Br)cc2[nH]c(=O)c(=O)[nH]c12)P(=O)(O)O`, the AC50 entry was “inactive”.

Take `CCCCOC(=O)C1=C(C)Nc2ncnn2C1c1cc(OC)ccc1OC` (configuration not stated): the AC50 was 7.08 µM (active).

On to `CCOC(=O)N/N=C1/C[C@@H](O)[C@@H](O)[C@@H]2[C@@H]3C(=O)N(C4CCCCC4)C(=O)[C@H]3CC[C@@H]12`, for which the activity, negative = inhibition was -20.8% [at 11.4 µM] (inactive).

Regarding `NCCSCCC(=O)O`, the activity, negative = inhibition is -1.66% [at 11.4 µM] (inactive).

Consider `Cc1ccccc1C(C(=O)NCc1ccccc1)N(Cc1ccco1)C(=O)c1ccccn1` (configuration not stated), for which the AC50 was 3.16 µM (active).

For the compound `COC(=O)c1c(C)nc2ccccc2c1C(=O)O`, the AC50 entry was “inactive”.

Turning to `O=C(Nc1ccccc1)N1CC2(CCN(C(=O)c3cc(C(F)(F)F)cc(C(F)(F)F)c3)CC2)C1`, the AC50 entry was “inactive”.

For `COc1cccc(CNCCc2c[nH]c3ccccc23)c1OCc1ccccc1F`, the AC50 is 4.47 µM (active).

On to `CO[C@H]1COC(=O)C/C=C\[C@H](C)[C@@H](OC)COC(=O)[C@H](Cc2ccccc2)NC(=O)C/C=C\[C@@H]1C`, for which the AC50 was 3.16 µM (active).

Consider `COc1ccc2[nH]cc(CCNc3cc(-c4cccc(C#N)c4)ncn3)c2c1`, for which the AC50 is 3.98 µM (active).

As for `COc1ccc(NC(=O)COC(=O)c2c(-c3ccccc3)noc2C)cc1`, the half-maximal activity concentration (AC50) was 7.08 µM (active).

In the case of `COc1cc(/C=N/NC(=O)c2cccnc2)ccc1OC(=O)c1ccco1`, the AC50 is 14.1 µM (active).

For `c1ccc(CNc2ccnc(-c3ccoc3)n2)cc1`, the AC50 is 10 µM (active).

For `Cc1cc(Cl)ccc1OCCCC(=O)N1CCN(C)CC1`, the AC50 was 12.6 µM (active).

With `N#Cc1ccc(CN2CCCC3(CCN(S(=O)(=O)c4ccccc4)CC3)C2)cc1`, the AC50 was 3.16 µM (active).

For `Cc1ccccc1C(=O)Nc1ccc(N2CCOCC2)nc1`, the AC50 entry was “inactive”.

In the case of `COC(=O)C1CC1C(NC(=O)[C@H]1CCCCN1)c1ccccc1` (some centres not stated), the AC50 is 10 µM (active).

For `COc1ccc(NC(=O)N2CCCC3(CCN(S(C)(=O)=O)CC3)C2)cc1`, the AC50 is 31.6 µM (active).

Consider `CCN1C(=O)[C@H]2[C@H]3[C@H](O)[C@H](O)C/C(=N/OCC[C@H]4C=C[C@H](OC(C)=O)[C@@H](COC(C)=O)O4)[C@@H]3CC[C@@H]2C1=O`, for which the activity, negative = inhibition is -18.6% [at 11.4 µM] (inactive).

`Cn1cc(-c2nc3cnc(N4CCNCC4)nc3n(CCc3ccccc3)c2=O)c2ccccc21`: the AC50 is 12.6 µM (active).

Take `Fc1ccc(Nc2nc(-c3ccoc3)nc3ccccc23)cc1`: the AC50 is 3.98 µM (active).

`COCCn1c(=O)c(-c2cc(F)cc(F)c2)nc2cnc(N3CCOCC3)nc21`: the AC50 entry is “inactive”.

Turning to `COc1ccccc1CN1CC[C@@]2(CCCN(C(C)=O)C2)C1`, the AC50 entry is “inactive”.

`C=C[C@H](N)CCC(=O)O`: the AC50 entry is “inactive”.

Take `O=C1C[C@@H](O)[C@@H](O)[C@@H]2[C@H]3C(=O)N(c4ccc(F)cc4F)C(=O)[C@@H]3CC[C@@H]12`: the activity, negative = inhibition was -8.71% [at 11.4 µM] (inactive).

Turning to `C[C@@H](C(=O)Nc1ccc2ccccc2c1)[C@H]1C[C@]1(C)[C@H](NC(=O)Oc1ccc(F)cc1)c1ccccc1`, the AC50 was 0.794 µM (active).

For `Cc1nc2ccccc2nc1SCC(=O)N1CCC(C)CC1`, the activity, negative = inhibition is 3.87% [at 2.29 µM] (inactive).

`CCNc1ncc2nc(-c3cccs3)c(=O)n(CCC#N)c2n1`: the concentration at half-maximal activity (AC50) is 6.31 µM (active).

For the compound `Cn1c(C(=O)NCC2CCCO2)cc2c(=O)n3ccccc3nc21` (configuration not stated), the AC50 result was “inactive”.

For the compound `CCN(CC)C(=O)CSc1nnc(-c2ccncc2)n1N`, the AC50 result was “inactive”.

Take `CC(C)(C)COS(=O)OCC(C)(C)C`: the activity, negative = inhibition is -4.89% [at 11.4 µM] (inactive).

As to `CN(C)C(=O)c1ccc(-c2cncnc2NCc2cccs2)cc1`, the AC50 was 3.16 µM (active).

For `Clc1cnccn1`, the AC50 result was “inactive”.

In the case of `O=C(NC1CCCCCC1)c1cccs1`, the AC50 is 14.1 µM (active).

For the compound `CC(Oc1ccccc1)C(=O)Nc1nc2c(s1)C(=O)CC(C)(C)C2` (configuration not stated), the AC50 result is “inactive”.

Consider `COCCn1c(=O)cnc2cnc(Nc3ccccc3)nc21`, for which the AC50 result is “inactive”.

For `CC(=O)C1C(c2ccccc2OC(F)F)NC(=O)NC1(O)C(F)(F)F` (configuration not stated), the AC50 result was “inactive”.

For `CC(=O)N1N=C(c2cccc([N+](=O)[O-])c2)OC1c1ccc(Cl)cc1Cl` (configuration not stated), the activity, negative = inhibition was 11.9% [at 2.29 µM] (inactive).

As for `CCn1c(C)c(C)c2cc(C(=O)Nc3cccc(Cl)c3)ccc21`, the activity, negative = inhibition was 10.3% [at 2.29 µM] (inactive).

In the case of `C[C@@](N)(C(=O)O)c1ccc(S(=O)(=O)O)cc1`, the AC50 entry was “inactive”.

For the compound `CC(C)(C)c1ccc(S(=O)(=O)/C=C\C#N)cc1`, the AC50 was 25.1 µM (active).

On to `OCCNc1ncnc2c1ncn2[C@@H]1O[C@@H](CO)[C@H](O)[C@@H]1O`, for which the activity, negative = inhibition is -9.88% [at 11.4 µM] (inactive).

With `COc1ccccc1CN1CC2(CCN(S(=O)(=O)c3ccccc3)CC2)C1`, the AC50 is 20 µM (active).

Take `CN(C)C(=O)c1ccc(-c2cncnc2NCCN2CCOCC2)cc1`: the half-maximal activity concentration (AC50) was 15.8 µM (active).

Consider `Cc1nc2ccccn2c1/C(O)=C1\C(=O)C(=O)N(CCCn2ccnc2)C1c1ccncc1` (configuration not stated), for which the concentration at half-maximal activity (AC50) is 11.2 µM (active).

Consider `C[N+](C)(C)CCN(Cc1ccc(Cl)cc1)c1ccccn1`, for which the AC50 result is “inactive”.

Consider `O=C(N[C@@]1(C(=O)O)C[C@@H]1c1ccccc1)c1ccccc1`, for which the activity, negative = inhibition is -6.56% [at 11.4 µM] (inactive).

Consider `FC(F)(F)c1nc2ccccc2nc1N/N=C/c1ccc(Cl)cc1`, for which the AC50 was 25.1 µM (active).

On to `COc1ccc(CNc2ncncc2-c2ccc3c(c2)OCO3)c(OC)c1`, for which the AC50 was 0.126 µM (active).

With `CCOC(=O)C1C(=O)NC(C)C1c1ccccc1` (configuration not stated), the activity, negative = inhibition is 1.56% [at 2.29 µM] (inactive).

`O=c1c(-c2ccccc2)nc2cnc(N3CCOCC3)nc2n1C1CC1`: the AC50 result was “inactive”.

With `O=C1C[C@@H](O)[C@@H](O)[C@H]2[C@@H]3C(=O)N(C[C@@H]4CCCO4)C(=O)[C@@H]3CC[C@H]12`, the activity, negative = inhibition is 9.5% [at 11.4 µM] (inactive) and -5.79% [at 11.4 µM] (inactive).

Regarding `C[C@H](NC(=O)/C(C#N)=C/c1ccc(O)c(O)c1)c1ccccc1`, the concentration at half-maximal activity (AC50) was 3.16 µM (active).

As to `COC(=O)c1c(-c2cc(OC)c(OC)c(OC)c2)c2ccc(OCc3ccccn3)cc2c(=O)n1-c1ccc(N)cc1`, the concentration at half-maximal activity (AC50) was 0.398 µM (active).

For the compound `CN(C)CCOC(=O)[C@@H](c1ccccc1)C1(O)CCCC1`, the AC50 entry was “inactive”.

Take `O=C(N/C(=C/c1cccs1)c1nc2ccccc2[nH]1)c1ccccc1`: the AC50 is 14.1 µM (active).

As for `C=CCSc1nc(NC)c2sccc2n1`, the half-maximal activity concentration (AC50) was 25.1 µM (active).

As to `Nc1ccccc1N=Nc1c(S(=O)(=O)O)cc2cc(S(=O)(=O)O)cc(O)c2c1O`, the activity, negative = inhibition is -15.9% [at 11.4 µM] (inactive).

Turning to `Clc1ccccc1C(Nc1ncccn1)Nc1ncccn1`, the activity, negative = inhibition was 4.33% [at 11.4 µM] (inactive).

As for `COc1ccccc1CN1CCC2(CC1)CCN(C(C)=O)CC2`, the AC50 result was “inactive”.

Turning to `Cc1c(Br)c([N+](=O)[O-])nn1CC(=O)NCc1ccccn1`, the AC50 result is “inactive”.

For the compound `CN(C)c1ccc(N=Cc2nc(-c3ccccc3)oc2O)cc1`, the concentration at half-maximal activity (AC50) is 14.1 µM (active).

On to `CCOC(=O)c1ccc(OC(=O)CCCCCN=C(N)N)cc1`, for which the AC50 result is “inactive”.

Turning to `COc1cccc(-c2cc(C(F)(F)F)nc(N3CCN(c4ccccc4)CC3)n2)c1`, the AC50 entry was “inactive”.

As to `Clc1ccc2c(NCCNC3CCCCC3)ccnc2c1`, the activity, negative = inhibition is -5.83% [at 11.4 µM] (inactive).

In the case of `COC(=O)c1ccc(C23CC2(C(NP(=O)(c2ccccc2)c2ccccc2)c2ccccc2)C3)cc1` (configuration not stated), the AC50 was 3.16 µM (active).

`Cc1cccc(C)c1OC1(c2ccccc2)OC(=O)c2ccccc21` (configuration not stated): the AC50 is 8.91 µM (active).

For `Cn1c(=S)c2[nH]c(SCCN3CCCC3)nc2n(C)c1=O`, the activity, negative = inhibition was -16% [at 11.4 µM] (inactive).

Take `N#Cc1cccc(-c2cncnc2NCc2cccs2)c1`: the AC50 was 1.26 µM (active).

Regarding `COc1cccc(C2=NOC(C(=O)Nc3ccc(OC)c(OC)c3)C2)c1` (configuration not stated), the AC50 was 6.31 µM (active).

For `CCCC/C=C/C(NC(=O)C(C)(C)C)c1ccccc1` (configuration not stated), the half-maximal activity concentration (AC50) is 25.1 µM (active).

For the compound `CC(O)(CS(=O)(=O)Cc1ccccc1Cl)C(=O)Nc1cccc(C(F)(F)F)c1` (configuration not stated), the concentration at half-maximal activity (AC50) is 2.51 µM (active).

As for `CCOc1ccc(N2C(=O)CN=C2Nc2ccccc2F)cc1`, the activity, negative = inhibition is 3.08% [at 2.29 µM] (inactive).

On to `COCCn1c(=O)c(-c2ccc(F)cc2)nc2cnc(N3CCOCC3)nc21`, for which the AC50 result is “inactive”.

`CO[C@@H]1COC(=O)C/C=C\[C@@H](C)[C@H](OC)COC(=O)[C@@H](C)COC(=O)C/C=C\[C@H]1C`: the activity, negative = inhibition was -12.1% [at 11.4 µM] (inactive).

Turning to `CN1C(C(=O)Nc2ccccn2)=C(O)c2sccc2S1(=O)=O`, the AC50 entry is “inactive”.

Turning to `O=C(Cn1c(=O)n(Cc2ccco2)c(=O)c2c3c(sc21)CCCCC3)c1ccccc1`, the AC50 is 14.1 µM (active).

Consider `CC(C)(C)c1nnc(NC(=O)NS(=O)(=O)c2ccccc2)s1`, for which the AC50 result was “inactive”.

In the case of `CCCCNC(=O)CN1C(=O)NC2(CCCc3ccccc32)C1=O` (configuration not stated), the AC50 result is “inactive”.

`COc1ccc(C(=O)Oc2cc(/C=N/NS(=O)(=O)c3ccc(C)cc3)ccc2OC)cc1`: the activity, negative = inhibition is -26% [at 2.29 µM] (inactive).

Take `Cc1ccc(S(=O)(=O)CCC(=O)Nc2nc3c(s2)CCCC3)cc1`: the concentration at half-maximal activity (AC50) is 8.91 µM (active).

One may read the AC50 as the concentration at which the activity in the assay is half-maximal.
